# PubChem BioAssay
# “And” between values parts separate entries of the source, which are not always exact repeats. Equal entries are not always repeated. Results filed as inconclusive are left out. The source made the active and inactive calls. Cut-off read from the data, not from the text of the source, unless noted: active = inhibition above about 80%; inactive = the rest.
# How the values were obtained:
# [1] = target: ATP-dependent translocase ABCB1 (Homo sapiens) (UniProt P08183); assay: P-glycoprotein substrate transport blockade – cell-based (AID 377; in the data active = fluorescence slope change above about 50%); details: MDR1-expressing cells, fluorescent substrate accumulation slope; stronger effect = higher value; concentration not given here
# [2] = compounds altering circadian rhythm period length – cell-based, LOPAC library, luminescence reporter (AID 2774; call rule not given here;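 note: values are relative to mean of DMSO wells on each plate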); details: circadian reporter cells, at 7 µM, actives lie on both sides
# [3] = compounds altering viability of human ES cells (AID 493140; call rule not given here;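 note: cells exposed to compounds for four days before counting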); details: human embryonic stem cell survival screen; stronger effect = higher value
# [4] = P. berghei load reduction in hepatocytes – cell-based, HepG2, luciferase luminescence, HepG2 viability, primary screen (AID 624349; in the data active = parasite load remaining mostly below about 12%, no sharp cut-off; inactive = mostly above about 10%;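 note: 100% = mean of DMSO negative control wells on the same plate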); details: P. berghei liver stage in HepG2, luciferase luminescence, concentration not given here; parasite load remaining: stronger effect = lower value; viability: measured here: HepG2 viability without parasites
# [5] = viability loss with induced miR-34 in A549 – imaging, A549 dox-inducible miR-34, nuclei and caspase counts, primary screen (AID 1347080;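 active = compounds whose cell count with miR-34 switched on is under 0.7 times the count with it off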); details: A549 miR-34 inducible, Hoechst nuclei count, 48 h
# [6] = MELAS cybrid and Rieske KO viability enhancers – cell-based, MELAS cybrids, Rieske KO mouse fibroblasts, CellTiter-Glo, primary screen (AID 1508586;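 active = mean z-score across replicates of 1.96 or higher in either the MELAS or the Rieske mutant cell line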;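 note: z relative to plate mean and SD of compound and empty wells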); details: low glucose
# [7] = target: NAD(+) hydrolase SARM1 (Homo sapiens) (UniProt Q6SZW1); assay: blocking NAD cleavage by SARM1 SAM-TIR – cell lysate, NAD-Glo luminescence (AID 1508614;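 active = compound whose remaining NAD level is above about 45 nM, limit read from the data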;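 note: higher remaining NAD means stronger inhibition of SARM1 NADase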); details: SAM-TIR HEK293T lysate NADase, at 1 µM, stronger effect = higher value
# [8] = target: Mitogen-activated protein kinase 7 (Homo sapiens) (UniProt Q13164); assay: Gal4-ERK5 driven luciferase induction – cell-based, HTS, primary screen (AID 1508626;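 active = luciferase signal above three times the same-plate solvent-only control wells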;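 note: luciferase driven by Gal4-ERK5 fusion binding five Gal4 sites before minimal TATA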); details: HeLa Gal4-ERK5 transactivation, 18 h, at 5 µM, stronger effect = higher value
# [9] = galactose survival enhancers in mitochondrial complex I cybrids – cell-based, galactose medium, ATP luminescence, primary screen (AID 1645843;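 active = z-score of at least 1.8 in each of two replicates, scored against plate mean and spread of sample wells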;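 note: positive z means more ATP and so rescue of galactose-driven cybrid death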); details: complex I mutant cybrid cells, 72 h, stronger effect = higher value
# [10] = system: Hepatitis C virus NS3 helicase; assay: blockers of NS3h binding to ssDNA – biochemical, fluorescence polarization, LOPAC1280 library, primary screen (AID 687035; in the data active = inhibition above about 37%); details: Purified HCV NS3 helicase, Cy5-dT15 ssDNA binding fluorescence polarization; stronger effect = higher value; concentration not given here
# [11] = compounds altering Cy5-DNA-NS3h complex signal – biochemical, LOPAC1280, artefact control for HCV NS3 helicase inhibitor project (AID 687037; call rule not given here); details: Cy5-DNA-NS3h complex fluorescence interference counterscreen
# [12] = blockers of cellular phospholipid synthesis – cell-based, LOPAC library, screen 4, primary screen (AID 1347384; call rule not given here); details: animal cells, phospholipid biosynthesis inhibition screen; at 10 µM
# [13] = growth inhibition, single agent or in combination, cell-based, chromothripsis tumors, cisplatin or BGB combos (AID 1671449); details: LFS_MB_P medulloblastoma cells;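 note: cells exposed for 96 hours; 0% = vehicle DMSO and 100% = killing by high DMSO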
# [14] = growth inhibition, single agent and combos, cell-based, chromothripsis tumors, cisplatin or BGB combos (AID 1671450); details: HDN33 neuroblastoma cells, stronger effect = higher value;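 note: cells exposed to compound for four days; 0% = vehicle DMSO and 100% = cell killing by high DMSO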
# [15] = growth inhibition, single agents and combos, ICB984, cell-based, cisplatin or BGB combos, synergistic combos for chromothripsis tumors (AID 1671451; call rule not given here;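 note: cells exposed for 96 hours before readout; 0% = vehicle DMSO and 100% = killing by high DMSO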); details: ICB984 medulloblastoma cells, drug combinations, stronger effect = higher value
# [16] = growth inhibition, single agents and combos, LFS_MB_1R, cell-based, cisplatin or BGB combos, synergistic combos for chromothripsis tumors (AID 1671452); details: LFS_MB_1R medulloblastoma cells, stronger effect = higher value;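 note: cells exposed for 96 hours before readout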
# [17] = growth inhibition, single agents and combos, HTB85, cell-based, BGB or cisplatin IC20 combos, synergistic combos for chromothripsis tumors (AID 1671453); details: HTB85 osteosarcoma cells, drug combinations, stronger effect = higher value;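 note: cells exposed for 96 hours before readout; 0% = vehicle DMSO and 100% = high DMSO killing control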
# [18] = growth inhibition, single agents and combos, CRL2098, cell-based, BGB or cisplatin IC20 combos, synergistic combos for chromothripsis tumors (AID 1671454); details: CRL2098 osteosarcoma cells, drug combinations, stronger effect = higher value;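 note: cells exposed for 96 h before readout; 0% = vehicle DMSO and 100% = killing by high DMSO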
# [19] = growth inhibition, single agents and combos, HD-MB03, cell-based, BGB or cisplatin IC20 combos, synergistic combos for chromothripsis tumors (AID 1671455; in the data active = inhibition above about 83%;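 note: 0% = vehicle DMSO and 100% = high DMSO as cytotoxic control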); details: HD-MB03 medulloblastoma cells, stronger effect = higher value
# [20] = growth inhibition, single agents and combos, UWB1.289, cell-based, BGB or cisplatin combos, synergistic combos for chromothripsis tumors (AID 1671456); details: UWB1.289 ovarian carcinoma cells, stronger effect = higher value;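 note: cells exposed to compound for four days; 0% = vehicle DMSO and 100% = killing by high DMSO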
# [21] = growth inhibition, single agents and combos, LFS_MB_2R, cell-based, cisplatin combos, synergistic combos for chromothripsis tumors (AID 1671457); details: LFS_MB_2R medulloblastoma cells, stronger effect = higher value;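 note: cells exposed to compound for four days before readout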
# [22] = growth inhibition, MDA-MB-436, cell-based, BGB or cisplatin combos, synergistic combos for chromothripsis tumors (AID 1671458; call rule not given here;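 note: cells exposed for 96 hours; 0% = vehicle DMSO and 100% = killing by high DMSO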); details: MDA-MB-436 breast carcinoma growth inhibition, drug combinations, stronger effect = higher value
# [23] = UWB1.289_BRCA1 ovarian cancer growth, cell-based, BGB or cisplatin combinations (AID 1671459); details: UWB1.289 BRCA1 ovarian carcinoma, drug combinations, stronger effect = higher value
# [24] = drug combination toxicity in non-malignant astrocytes – cell-based, BGB or cisplatin IC20 combos, cytotoxicity control for chromothriptic childhood tumor combination screen (AID 1671460); details: Human astrocytes, viability inhibition, drug combinations, at 0.5 µM, stronger effect = higher value;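 note: cells exposed to compounds for 96 hours before viability readout; 0% = vehicle and 100% = killing control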
# [25] = BT084 cell growth, single and combined drugs, ICGC_MB145, cisplatin and BGB IC40 combos (AID 1671461); details: BT084 medulloblastoma cells, drug combinations, stronger effect = higher value;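 note: cells exposed to drugs for 96 hours; 0% = vehicle DMSO and 100% = high DMSO full killing control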
# [26] = RCMB18 cell growth, single agent and combined, cisplatin and BGB IC40 combos (AID 1671462); details: RCMB18 medulloblastoma cells, stronger effect = higher value;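 note: cells exposed to compound for four days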
# [27] = CRL1545 cell growth, single agent and combined, cisplatin and BGB IC20 combos (AID 1671464); details: CRL1545 osteosarcoma cells, stronger effect = higher value;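 note: cells exposed to compound for 96 hours before readout; 0% = vehicle DMSO and 100% = high DMSO killing control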
# [28] = stronger effect = lower value, cell number ratio, induced over uninduced
# [29] = measured here: relative caspase fold change +Dox/-Dox
# [30] = measured here: total cells with miR-34 induction, stronger effect = lower value
# [31] = measured here: total cells without miR-34 induction
# [32] = MELAS cybrid survival, CellTiter-Glo 48 h, stronger effect = higher value
# [33] = Rieske KO mouse fibroblast survival, CellTiter-Glo 72 h
# [34] = measured here: combination with BGB IC40, at 0.05 µM
# [35] = measured here: with BGB IC20 combination, at 0.5 µM
# [36] = measured here: with cisplatin IC20 combination, at 0.5 µM
# [37] = measured here: combination with cisplatin, at 0.5 µM
# [38] = measured here: combination with cisplatin, at 5 µM
# Chain of ATP-dependent translocase ABCB1 (Homo sapiens) (P08183 whole entry, looked up): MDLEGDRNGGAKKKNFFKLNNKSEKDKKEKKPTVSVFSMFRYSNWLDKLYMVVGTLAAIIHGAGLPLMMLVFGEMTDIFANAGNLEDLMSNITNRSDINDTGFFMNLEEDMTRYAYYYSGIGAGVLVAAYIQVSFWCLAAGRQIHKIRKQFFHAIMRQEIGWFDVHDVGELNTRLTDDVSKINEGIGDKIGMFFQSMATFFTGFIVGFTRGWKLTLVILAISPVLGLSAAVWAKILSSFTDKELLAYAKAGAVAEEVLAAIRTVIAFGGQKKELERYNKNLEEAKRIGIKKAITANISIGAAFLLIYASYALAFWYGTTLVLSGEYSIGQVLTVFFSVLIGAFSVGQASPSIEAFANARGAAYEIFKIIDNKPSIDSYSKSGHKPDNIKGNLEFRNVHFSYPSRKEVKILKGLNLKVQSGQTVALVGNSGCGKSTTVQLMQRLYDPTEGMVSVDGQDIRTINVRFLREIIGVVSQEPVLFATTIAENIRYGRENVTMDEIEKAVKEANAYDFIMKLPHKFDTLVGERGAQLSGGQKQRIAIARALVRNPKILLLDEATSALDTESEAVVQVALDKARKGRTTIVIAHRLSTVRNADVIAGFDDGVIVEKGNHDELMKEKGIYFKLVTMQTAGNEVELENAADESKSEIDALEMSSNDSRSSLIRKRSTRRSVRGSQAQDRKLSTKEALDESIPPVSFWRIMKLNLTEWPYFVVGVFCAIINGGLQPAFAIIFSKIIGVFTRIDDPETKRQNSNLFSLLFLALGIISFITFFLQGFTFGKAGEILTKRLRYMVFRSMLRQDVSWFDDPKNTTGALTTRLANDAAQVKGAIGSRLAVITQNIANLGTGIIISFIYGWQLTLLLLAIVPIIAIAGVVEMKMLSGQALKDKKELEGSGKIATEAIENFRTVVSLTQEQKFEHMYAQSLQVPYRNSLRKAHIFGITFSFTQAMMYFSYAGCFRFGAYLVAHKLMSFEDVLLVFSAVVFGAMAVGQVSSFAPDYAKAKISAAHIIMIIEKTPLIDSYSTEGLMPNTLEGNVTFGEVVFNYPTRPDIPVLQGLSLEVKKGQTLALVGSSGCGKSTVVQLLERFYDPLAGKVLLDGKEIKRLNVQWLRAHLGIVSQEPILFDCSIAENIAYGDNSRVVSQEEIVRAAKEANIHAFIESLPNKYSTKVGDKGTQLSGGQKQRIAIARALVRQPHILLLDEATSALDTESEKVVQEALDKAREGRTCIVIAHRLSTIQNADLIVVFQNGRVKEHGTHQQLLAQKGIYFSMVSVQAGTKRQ
# Chain of Mitogen-activated protein kinase 7 (Homo sapiens) (Q13164 whole entry, looked up, the tested form may be a part): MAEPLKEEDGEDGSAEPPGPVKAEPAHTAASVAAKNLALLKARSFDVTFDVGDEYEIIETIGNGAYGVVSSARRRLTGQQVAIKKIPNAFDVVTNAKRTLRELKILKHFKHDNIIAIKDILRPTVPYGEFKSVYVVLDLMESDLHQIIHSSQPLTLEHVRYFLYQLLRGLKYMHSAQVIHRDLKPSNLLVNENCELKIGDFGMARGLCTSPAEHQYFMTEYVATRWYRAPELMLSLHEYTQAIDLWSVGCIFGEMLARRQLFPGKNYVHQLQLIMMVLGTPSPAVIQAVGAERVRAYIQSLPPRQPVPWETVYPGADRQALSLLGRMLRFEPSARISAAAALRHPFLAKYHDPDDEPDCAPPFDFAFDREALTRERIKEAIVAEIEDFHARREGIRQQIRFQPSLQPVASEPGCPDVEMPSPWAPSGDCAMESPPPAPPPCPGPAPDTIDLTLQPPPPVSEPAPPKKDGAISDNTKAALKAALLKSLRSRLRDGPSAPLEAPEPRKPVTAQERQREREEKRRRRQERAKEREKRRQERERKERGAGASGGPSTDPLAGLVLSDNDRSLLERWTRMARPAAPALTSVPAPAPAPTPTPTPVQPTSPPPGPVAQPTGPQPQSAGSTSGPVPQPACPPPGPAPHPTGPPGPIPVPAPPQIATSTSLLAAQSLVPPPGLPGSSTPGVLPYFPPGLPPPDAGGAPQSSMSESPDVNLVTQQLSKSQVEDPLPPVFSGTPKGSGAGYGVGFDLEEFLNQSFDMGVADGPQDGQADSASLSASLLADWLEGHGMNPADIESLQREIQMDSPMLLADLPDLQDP
# Chain of NAD(+) hydrolase SARM1 (Homo sapiens) (Q6SZW1 whole entry, looked up, the tested form may be a part): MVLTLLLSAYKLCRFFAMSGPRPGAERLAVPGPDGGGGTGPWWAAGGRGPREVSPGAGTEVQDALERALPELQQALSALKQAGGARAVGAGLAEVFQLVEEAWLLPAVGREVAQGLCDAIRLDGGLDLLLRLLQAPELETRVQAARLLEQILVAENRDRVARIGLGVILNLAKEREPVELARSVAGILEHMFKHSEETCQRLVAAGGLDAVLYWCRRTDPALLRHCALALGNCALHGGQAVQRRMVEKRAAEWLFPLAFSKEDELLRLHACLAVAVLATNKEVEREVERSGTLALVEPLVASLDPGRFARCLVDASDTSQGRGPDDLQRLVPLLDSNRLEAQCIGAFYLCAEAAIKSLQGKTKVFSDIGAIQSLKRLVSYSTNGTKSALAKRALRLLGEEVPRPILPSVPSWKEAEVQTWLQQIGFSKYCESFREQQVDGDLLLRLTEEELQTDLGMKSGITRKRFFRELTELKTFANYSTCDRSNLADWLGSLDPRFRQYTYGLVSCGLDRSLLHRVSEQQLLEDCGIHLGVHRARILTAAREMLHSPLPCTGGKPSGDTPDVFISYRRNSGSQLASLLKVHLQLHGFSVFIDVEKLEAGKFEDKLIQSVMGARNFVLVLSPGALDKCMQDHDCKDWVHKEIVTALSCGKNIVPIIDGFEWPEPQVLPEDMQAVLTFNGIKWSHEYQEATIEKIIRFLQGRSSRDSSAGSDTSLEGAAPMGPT
structure (smiles),measurement,setting,value
CO/N=C(\C(=O)N[C@@H]1C(=O)N2C(C(=O)O)=C(COC(C)=O)CS[C@H]12)c1csc(N)n1 (stereo in doubt),fluorescence slope change,[1],81.1% (active)
same,period change,[2],-0.095 h (inactive)
same,survival,[3],16.2 (inactive)
same,parasite load remaining,[4],35.6% (inactive) and 93.3% (inactive)
same,viability,[4],65.7% and 139%
same,fold change,[5]; [28],1.01 (inactive) and 0.948 (inactive)
same,fold change,[5]; [29],2.06 and 1.21
same,cell count,[5]; [30],10500 and 9330
same,cell count,[5]; [31],10300 and 9840
same,z-score,[6]; [32],0.18 (inactive)
same,z-score,[6]; [33],-0.136
same,remaining NAD,[7],10 nM (inactive)
same,luciferase signal,[8],152 AU (inactive)
same,z-score,[9],0.04 (inactive)
NC1CONC1=O (stereo not drawn),period change,[2],-0.095 h (inactive)
same,inhibition,[10],-2% (inactive)
same,fluorescence ratio (interference),[11],1 (inactive)
same,fold change,[5]; [28],1.01 (inactive) and 0.986 (inactive)
same,fold change,[5]; [29],2.01 and 1.56
same,cell count,[5]; [30],10700 and 9620
same,cell count,[5]; [31],10600 and 9760
same,outcome,[12],inactive
same,z-score,[9],0.065 (inactive) and 0.91 (inactive)
Nc1nc2n[nH]nc2c(=O)[nH]1,survival,[3],1.83 (inactive)
same,parasite load remaining,[4],236% (inactive) and 549% (inactive)
same,viability,[4],41.1% and 96.1%
same,fold change,[5]; [28],0.89 (inactive) and 0.844 (inactive)
same,fold change,[5]; [29],1.24 and 2.05
same,cell count,[5]; [30],3000 and 5470
same,cell count,[5]; [31],3360 and 6490
same,z-score,[6]; [32],-0.244 (inactive) and -0.54 (inactive)
same,z-score,[6]; [33],-0.138 and -0.665
same,inhibition,"[13]; at 0.5 µM, stronger effect = higher value",-21.3% (inactive)
same,inhibition,"[13]; measured here: combination with BGB IC20, at 0.005 µM",-4.53%
same,inhibition,"[13]; measured here: combination with BGB IC40, at 0.005 µM",-37%
same,inhibition,[13]; [34],-34.6%
same,inhibition,"[13]; measured here: combination with cisplatin, at 0.5 µM, stronger effect = higher value",-31.1%
same,inhibition,"[13]; measured here: combination with cisplatin, at 5 µM, stronger effect = higher value",8.39%
same,inhibition,"[14]; BGB combo, at 5 µM",20.7%
same,inhibition,[14]; at 0.5 µM,-10.2% (inactive)
same,inhibition,"[14]; cisplatin combo, at 5 µM",6.45%
same,inhibition,[14]; [35],-12.8%
same,inhibition,[14]; [36],-5.82%
same,inhibition,"[14]; single agent, at 5 µM",42.1%
same,inhibition,"[15]; BGB IC20 combo, at 0.005 µM",-1.82%
same,inhibition,"[15]; BGB IC40 combo, at 0.005 µM",-9.06%
same,inhibition,"[15]; BGB IC40 combo, at 0.05 µM",29.3%
same,inhibition,[15]; at 0.5 µM,-25% (inactive)
same,inhibition,"[15]; cisplatin combo, at 0.05 µM",27.3%
same,inhibition,"[15]; cisplatin combo, at 0.5 µM",-32.9%
same,inhibition,"[15]; cisplatin combo, at 5 µM",-42%
same,inhibition,"[15]; measured here: 5 uM single agent, at 5 µM",-12.8%
same,inhibition,[16]; at 0.5 µM,-9.31% (inactive)
same,inhibition,[16]; [34],-15.8%
same,inhibition,[16]; [37],-8.27%
same,inhibition,[16]; [38],12.9%
same,inhibition,[17]; at 0.5 µM,-22.9% (inactive)
same,inhibition,"[17]; measured here: with BGB IC20, at 0.5 µM",-34.4%
same,inhibition,"[17]; measured here: with BGB IC20, at 5 µM",1.91%
same,inhibition,"[17]; measured here: with cisplatin IC20, at 0.5 µM",-27.1%
same,inhibition,"[17]; measured here: with cisplatin IC20, at 5 µM",-19.1%
same,inhibition,"[17]; single agent, at 5 µM",1.86%
same,inhibition,[18]; at 0.5 µM,-27.1% (inactive)
same,inhibition,"[18]; measured here: combination with BGB at IC20, at 0.5 µM",-20.7%
same,inhibition,"[18]; measured here: combination with cisplatin at IC20, at 0.5 µM",-21.9%
same,inhibition,[19]; at 0.5 µM,19.3% (inactive)
same,inhibition,"[19]; measured here: combo with BGB at IC20, at 0.5 µM",16.1%
same,inhibition,"[19]; measured here: combo with cisplatin at IC20, at 0.5 µM",19.7%
same,inhibition,[20]; at 0.5 µM,32.6% (inactive)
same,inhibition,"[20]; measured here: inhibition with BGB combination, at 0.05 µM",-18.7%
same,inhibition,"[20]; measured here: inhibition with cisplatin combination, at 0.05 µM",7.62%
same,inhibition,[21]; at 0.5 µM,-9.15% (inactive)
same,inhibition,[21]; [37],-13.8%
same,inhibition,[21]; [38],-35.4%
same,inhibition,[22]; at 0.5 µM,-11.4% (inactive)
same,inhibition,"[22]; measured here: BGB combination, at 0.5 µM",-12.2%
same,inhibition,"[22]; measured here: BGB combination, at 5 µM",-5.12%
same,inhibition,"[22]; measured here: cisplatin combination, at 0.5 µM",-17.5%
same,inhibition,"[22]; measured here: cisplatin combination, at 5 µM",11.7%
same,inhibition,"[23]; BGB combination, concentration series, at 5 µM",85.1%
same,inhibition,[23]; at 0.5 µM,38.3% (inactive)
same,inhibition,"[23]; cisplatin combination, concentration series, at 5 µM",92.1%
same,inhibition,[24],3.68% (inactive)
same,inhibition,[24]; measured here: combo with BGB IC20,0.254%
same,inhibition,[24]; measured here: combo with cisplatin IC20,6.71%
same,inhibition,[25]; at 0.5 µM,-32% (inactive)
same,inhibition,"[25]; cisplatin combination, at 0.5 µM",-3.22%
same,inhibition,"[25]; cisplatin combination, at 5 µM",22.6%
same,inhibition,"[25]; measured here: BGB IC40 combination 0.05 uM, at 0.05 µM",-14%
same,inhibition,"[25]; single agent, at 5 µM",6.12%
same,inhibition,[26]; at 0.5 µM,-14.7% (inactive)
same,inhibition,"[26]; cisplatin combo, at 5 µM",33.1%
same,inhibition,"[26]; measured here: BGB IC40 combination, at 0.05 µM",-43.3%
same,inhibition,[26]; [37],3.47%
same,inhibition,"[26]; single agent, at 5 µM",22.1%
same,inhibition,[27]; at 0.5 µM,-20.1% (inactive)
same,inhibition,[27]; [35],-2.71%
same,inhibition,[27]; [36],-31.6%
same,inhibition,"[27]; single agent, at 0.05 µM",-28.1%
same,inhibition,"[27]; single agent, at 5 µM",32.5%
CCCC1CC(C(=O)NC(C(C)Cl)C2OC(SC)C(O)C(O)C2O)N(C)C1 (stereo not drawn),fold change,[5]; [28],0.887 (inactive) and 0.926 (inactive) and 0.928 (inactive)
same,fold change,[5]; [29],0.463 and 0.824 and 1.2
same,cell count,[5]; [30],8440 and 7670 and 9370
same,cell count,[5]; [31],9520 and 8280 and 10100
same,z-score,[6]; [32],0.443 (inactive) and -0.35 (inactive) and -0.364 (inactive)
same,z-score,[6]; [33],-0.229 and -0.0713 and 0.118
same,z-score,[9],-0.495 (inactive)
CCCCC[C@H](O)/C=C/[C@@H]1[C@@H](C/C=C\CCCC(=O)O)[C@@H](O)C[C@H]1O,survival,[3],95.3 (inactive)
same,parasite load remaining,[4],32.1% (inactive)
same,viability,[4],102%
same,z-score,[6]; [32],-0.59 (inactive)
same,z-score,[6]; [33],-0.344
same,z-score,[9],0.625 (inactive)
